# Bioassay records: PubChem BioAssay, National Center for Advancing Translational Sciences (NCATS)
# Shown are actives, neighbours in structure and some others; about 3.3% of the full set was active somewhere.
# VACV mCherry inh: vaccinia inhibition (mCherry reporter); Vaccinia virus mCherry reporter infection, fluorescence; Potency, µM (series often up to 36.5 µM), for inactives: at the highest dose activity change, negative = inhibition, hits mostly inhibitors; 310,000 tested, 0.63% active; calls by dose curve; tested in A549 cells; note: nearly all actives have a fitted effect of over 35% in size
# HCV inh: blocks hepatitis C virus | 340,000 tested, 3.4% active | Potency, µM (titrated, usually from 41.8 µM), for the others: at the top dose activity change, negative = inhibition, hits mostly inhibitors | Huh7.5.1 HCVcc-Cre infection, luciferase reporter, 44 h; active = well fitted inhibition curve with a large enough effect; inconclusive = small, poorly fitted or top-dose-only effect, or another doubt; inactive = no such curve, though single readings can be large or run the other way
#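 1,000 cells/well; 4 h culture; + compound; + HCVcc-Cre (~0.5 moi); 44 h; luciferase substrate, RT 15 min; read 15 sec.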
# Vaccinia Venus: vaccinia inhibition (Venus reporter); Vaccinia virus Venus reporter expression, fluorescence; Potency, µM (doses to about 36.5 µM), for the others: at the highest dose activity change, negative = inhibition, actives largely listed as inhibitors; 330,000 tested, 0.46% active; calls by dose curve; tested in A549 cells; note: nearly all actives have a fitted effect of over 30% in size
# Numbers without * were called inactive; i = inactive; ? = inconclusive; . = not tested or not shown; ! = not active in a repeat; [ ] = remark or other dose. % is set by controls: 0 for no effect and ±100 for the full control effect; potency is the fitted concentration of half-maximal effect.
SMILES,VACV mCherry inh,HCV inh,Vaccinia Venus
Cc1ccc(NC(=O)c2cnn3c2NC(=C2CC2)C=C3C(F)F)cc1C,-29%,.,-28%
COc1ccc(CNCCc2c(C)[nH]c3ccc(OC(F)(F)F)cc23)c(OC)c1,?,18µM*,-21%
COc1ccc(CCNc2nc3cc(OC)c(OC)cc3c3nc(-c4ccccc4)nn23)cc1OC,-23%,.,-23%
CCOC(=O)c1c(C)[nH]c(C)c1C(=O)COC(=O)c1cccc(S(=O)(=O)N(CC)CC)c1,?,?,-28%
CCOC(=O)c1cc(-c2cccnc2)nn1-c1ccccn1,.,-8%,0%
CCOC(=O)c1sc2ncn(CC(=O)Nc3cc(Cl)ccc3C)c(=O)c2c1C,-8%,.,-3%
CN(C)C1=NC[C@H](Cc2ccccc2)N1CCCC1CCCC1,0%,?,-22%
N#C/C(=C\c1cn[nH]c1-c1ccccc1)C(=O)NC1CCCCCC1,.,25µM*,.
COc1cc(N(C)C)c(OC)cc1C=C1C=CC=C1,8%,.,-19%
COc1ccccc1C1CN(Cc2cn(C)nc2C)Cc2ccccc2O1 (stereo not given),-10%,.,-2%
COc1ccc2[nH]cc(CCNc3cc(-c4ccccc4C(F)(F)F)ncn3)c2c1,-2%,.,11%
O=C(NCc1ccccc1Cl)c1ccc2c(c1)NC(=O)C(CS(=O)(=O)Cc1ccc(Cl)cc1)N2 (stereo not given),-10%,.,22%
Cc1ccccc1C(=O)N1CCC(C(=O)Nc2ccc(C)c(S(=O)(=O)N3CCCCC3)c2)CC1,.,10µM*,.
Cc1nc(Nc2ccc(O)cc2)c2c3c(sc2n1)CCCC3,11µM*,?,?
Cc1cc(C)c2c(C)ccnc2c1,-17%,.,-10%
CN(C)c1ccc(C=c2c3ccccc3n3c2cc(-c2ccccc2)[n+]3C)cc1,87%,?,252%
C[n+]1cccc(Br)c1,-17%,.,-15%
COc1ccc(C[C@@H]2c3cc(O)c(OC)cc3CCN2C)cc1O,-27%,9%,-8%
O=C1C(SCCO)=C(SCCO)C(=O)c2ccccc21,10µM*!,10µM*,?
Cc1cc(C)c(O)c(CN(C)Cc2cc(Cl)cc(Cl)c2O)c1,2.8µM*,?,?
Oc1cccc2ccc(/C=C/c3ccccc3Cl)nc12,?,7.9µM*,-25%
Cn1c(CN2CCCCC2)nc2cc(NC(=O)c3ccccc3)ccc21,?,-26%,-13%
COc1ccc(OCc2cc(=O)c3ccc4c(c3o2)C=CC(C)(C)O4)cc1OC,i,?,-20%
COc1ccc(NC(=O)C2CCN(S(=O)(=O)c3ccc(N4CCCC4=O)cc3)CC2)c(OC)c1,-10%,4%,-6%
O=C(O)CCCCCNS(=O)(=O)/C=C/c1ccccc1,10%,18%,5%
SMILES,VACV mCherry inh,HCV inh,Vaccinia Venus
CCc1cc(C(=O)NCC2Cc3cccc(-c4ccc(C(=O)OC)cn4)c3O2)no1 (stereo not given),-15%,.,-2%
Cc1ccc(Nc2nc(N/N=C\c3ccc4c(c3)OCO4)nc(N3CCOCC3)n2)cc1,?,11µM*,?
Cc1cc(-c2ccc(C)c(S(=O)(=O)NCC3CCN(Cc4ccc(F)cc4)CC3)c2)on1,?,8.9µM*,?
O=C(Nc1cc(S(=O)(=O)N2CCCCC2)ccc1N1CCCCC1)C1CC1,.,-24%,.
COc1cc(/C=N/NC(N)=S)ccc1OCc1ccc(C)cc1,11µM*,?,?
COc1ccc(C(=O)C=CNNC(=O)c2ccc(Cl)cc2)cc1,?,11µM*,-11%
Cc1cc(C)c(NC(=O)Cn2c(=O)n(CCC(=O)N3CCc4ccccc4C3)c(=O)c3ccccc32)c(C)c1,?,.,-24%
CC(C)(C)CC(C)(C)N=C1Nc2ccc([N+](=O)[O-])cc2N[C@]12C[C@H]1CCCC(=O)N3CC[C@@H](C2)[C@@H]13,i,.,-9%
C[n+]1c(/C=C/c2ccc(N)cc2)sc2ccccc21,-12%,.,16%
CCN(CC)CCOC(=O)c1ccc(NC(=O)c2nn(-c3ccc(C)cc3)c(=O)c3c2c2ccccc2n3C)cc1,5.6µM*,.,5µM*
CCOC(=O)CC(=O)CSc1nc2ccsc2c(=O)n1Cc1ccccc1,-16%,.,-12%
CCn1cc(C(=O)NCc2ccncc2)c(=O)c2cc(F)c(N3CCN(C(=O)c4ccco4)CC3)cc21,-12%[7.34 µM],?,-9%[7.34 µM]
Clc1ccc(C(Cn2ccnc2)OCc2csc3c(Cl)cccc23)c(Cl)c1 (stereo not given),-13%,13µM*,-26%
CCOC(=O)C1=C(C)N=C2c3ccccc3C(=O)C2C1c1ccc(Cl)cc1 (stereo not given),-20%,16µM*,-22%
N=c1c2c(-c3ccccc3)c(-c3ccccc3)n(Cc3ccccc3)c2ncn1CCCn1ccnc1,.,0.5µM*,14µM*
Cc1oc(-c2ccccc2NC(=O)C2CCCO2)nc1CNC(=O)c1[nH]c2c(C)ccc(C)c2c1C (stereo not given),-9%,.,-14%
CCCOc1ccc(NC(=O)CC2C(=O)N(c3ccc(C)cc3)C(=O)N2C(C)C)cc1 (stereo not given),-4%,.,-2%
O=C(O)Cc1sc(N/N=C\c2ccccc2)nc1-c1ccccc1,-19%,-28%,8%
CCc1nnc(N/N=C/c2ccc(-c3ccc([N+](=O)[O-])cc3)o2)n1N,?,-10%,?
Cc1cc(/C=C2\Sc3ccccc3N2C)cc(C)[n+]1CC1CCCO1 (stereo not given),8.9µM*,2.5µM*,?
O=C(NC1CCCCC1)c1ccc(CSc2nc3ccncc3n2Cc2ccccc2)cc1,-4%,.,-27%
CCOC(=O)c1c(C)n(C)c2ccc(OCC(O)Cn3c(C)nc4ccccc43)cc12 (stereo not given),.,10µM*,.
COCC(C)n1c(SCC(=O)Nc2cccnc2Cl)nc2ccccc2c1=O (stereo not given),-26%,.,-7%
CCOC(=O)c1scc(-c2ccc(C)cc2)c1S(=O)(=O)Nc1cccc(CC)c1,-23%,.,-6%
COc1ccc(-c2csc(C(O)c3ccccc3)n2)cn1 (stereo not given),i,.,-4%
SMILES,VACV mCherry inh,HCV inh,Vaccinia Venus
Cc1ccc(O)c(C(=O)c2cc(C#N)c3nc4ccccc4n3c2)c1,?,5µM*,244%
COc1cccc(NC(=O)C(C)N2C(=O)c3ccccc3C2=O)c1 (stereo not given),i,19%,-10%
CC(=O)c1ccc(NS(=O)(=O)c2ccc(N/C=C/C(=O)c3ccc(F)cc3)cc2)cc1,.,0%,.
Cn1nc(CC(=O)NCc2cccc3ccccc23)c2ccccc2c1=O,.,?,-2%
CC(=O)c1sc(NC(=O)C=C(C)C)nc1C,.,10%,.
Cc1ccc(NC(=S)Nc2ccc(C(C)C)cc2)cc1S(=O)(=O)N1CCCCCC1,?,6.3µM*,?
O=S(=O)(NC1CCCCCCC1)OCC(Cl)(Cl)Cl,-16%,10%,?
COc1ccc2[nH]c(C)c(CCNCc3cc(OC)c(OC)c(OC)c3)c2c1,-8%,?,5%
Cc1[nH]c2ccccc2c1SCc1nnc(SCc2ccccc2)n1C,-14%,-1%,?
COc1ccc2cc(C(=O)NCc3ccc4c(c3)CCN4C(=O)c3ccc(C)cc3)[nH]c2c1,-29%,.,-23%
Cc1ccc(-c2csc3nc(SCC(=O)N(C)C)n(Cc4ccccc4)c(=O)c23)cc1,-6%,32µM*,?
